Laboratory results as given in PubChem BioAssay AID1159580 (chemical genetic matrix, 2015).
Where “and” joins values, the source holds several entries; their conditions need not be identical. Identical values can stand only once. In all, about 5,500 compounds went through this assay and about 2,000 (36%) were called active. Not shown: some 18% with an inconclusive outcome. Cut-off read from the data, not from the text of the source: active = normalized growth mostly below about 0.91 (no sharp cut-off); inconclusive = no clear call, values can overlap the other calls; inactive = mostly above about 0.92. The list shows a part of the results.

Assay: chemical genetic growth profiling, strain panel (AID 1159580);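 note: tested at 20 µM; growth read once vehicle control cultures reached saturation at 30 °C; 1 = growth at the plate median or of vehicle wells; lower values mean less growth of the strain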
Conditions: S. cerevisiae deletion strains, growth OD

Measured: normalized growth

CC(=O)OCC1=C(C(=O)O)N2C(=O)[C@@H](NC(=O)Cc3cccs3)[C@H]2SC1
inactive: locus YAL013W, strain DEP1, hits give low values 0.991 | locus YAL021C, strain ccr4, hits give low values 1.03 | locus YAL026C, strain drs2, hits give low values 0.991 | locus YAL030W, strain snc1, hits give low values 1.02 | locus YBL061C, strain skt5, hits give low values 1.03 | locus YBR009C, strain hhf1, hits give low values 0.974 | locus YBR021W, strain FUR4, hits give low values 1.01 | locus YBR023C, strain chs3, hits give low values 1.03 | locus YBR171W, strain sec66, hits give low values 1.02 | locus YBR229C, strain ROT2, hits give low values 0.948 | locus YBR231C, strain swc5, hits give low values 0.988 | locus YBR279W, strain paf1, hits give low values 0.987 | locus YCL011C, strain gbp2, hits give low values 0.973 | locus YCL016C, strain dcc1, hits give low values 0.986 | locus YCL029C, strain bik1, hits give low values 0.984 | locus YCL069W, strain vba3, hits give low values 1.01 | locus YCR088W, strain abp1, hits give low values 1.01 | locus YDL005C, strain med2, hits give low values 1.03 | locus YDL035C, strain GPR1, hits give low values 0.96 | locus YDL040C, strain nat1, hits give low values 1.02 | locus YDL074C, strain BRE1, hits give low values 0.993 | locus YDL101C, strain DUN1, hits give low values 0.989 | locus YDL134C, strain PPH21, hits give low values 0.959 | locus YDL185W, strain tfp1, hits give low values 0.965 | locus YDL192W, strain arf1, hits give low values 0.977 | locus YDR001C, strain nth1, hits give low values 1.02 | locus YDR069C, strain doa4, hits give low values 1.03 | locus YDR101C, strain arx1, hits give low values 0.972 | locus YDR137W, strain rgp1, hits give low values 0.962 | locus YDR150W, strain NUM1, hits give low values 0.983 | locus YDR159W, strain sac3, hits give low values 1.05 | locus YDR162C, strain NBP2, hits give low values 0.948 | locus YDR195W, strain ref2 1.04 | locus YDR297W, strain sur2, hits give low values 1.02 | locus YDR318W, strain mcm21, hits give low values 0.991 | locus YDR334W, strain swr1, hits give low values 0.986 | locus YDR335W, strain msn5, hits give low values 0.99 | locus YDR388W, hits give low values 0.981 | locus YDR392W, strain spt3, hits give low values 0.959 | locus YDR502C, strain sam2, hits give low values 0.997 | locus YEL003W, strain gim4, hits give low values 1 | locus YEL037C, strain rad23, hits give low values 1 | locus YEL061C, strain CIN8 (second series), hits give low values 1.01 | locus YEL061C, strain CIN8, hits give low values 0.984 | locus YER015W, strain faa2, hits give low values 0.972 | locus YER016W, strain bim1, hits give low values 0.987 | locus YER110C, hits give low values 0.972 | locus YER111C, strain swi4, hits give low values 0.995 | locus YER155C, strain BEM2 (second series), hits give low values 1 | locus YER155C, strain BEM2, hits give low values 1 | locus YER167W, strain BCK2, hits give low values 0.986 | locus YFR010W, strain ubp6, hits give low values 1.01 | locus YGL078C, strain dbp3, hits give low values 0.987 | locus YGL086W, strain mad1, hits give low values 0.979 | locus YGL167C, strain pmr1, hits give low values 1.02 | locus YGL173C, strain kem1, hits give low values 0.987 | locus YGL227W, strain vid30, hits give low values 1.04 | locus YGL240W, strain doc1, hits give low values 1.06 | locus YGL248W, strain PDE1, hits give low values 1.01 | locus YGL253W, strain hxk2, hits give low values 1 | locus YGR135W, strain pre9, hits give low values 1.04 | locus YGR252W, strain gcn5, hits give low values 1.03 | locus YHR013C, strain ard1, hits give low values 1.03 | locus YHR027C, strain rpn1, hits give low values 0.994 | locus YHR030C, strain SLT2, hits give low values 0.977 and 0.94 | locus YHR079C, strain IRE1 (second series), hits give low values 0.995 | locus YHR079C, strain IRE1, hits give low values 0.976 | locus YHR094C, strain hxt1, hits give low values 0.982 | locus YHR129C, strain ARP1, hits give low values 0.984 | locus YHR142W, strain chs7, hits give low values 0.995 | locus YHR200W, strain rpn10, hits give low values 0.983 | locus YIL066C, strain RNR3, hits give low values 0.972 | locus YIL073C, strain SPO22, hits give low values 1.04 | locus YIL125W, strain kgd1, hits give low values 0.983 | locus YIR030C, strain dcg1, hits give low values 0.99 | locus YJL092W, strain hpr5, hits give low values 1.01 | locus YJL095W, strain BCK1 (second series), hits give low values 1 | locus YJL095W, strain BCK1, hits give low values 1.05 and 0.96 | locus YJL115W, strain asf1, hits give low values 1.02 | locus YJL129C, strain trk1, hits give low values 1.05 | locus YJL134W, strain LCB3, hits give low values 0.99 | locus YJL154C, strain vps35, hits give low values 1.02 | locus YJL164C, strain tpk1, hits give low values 0.972 | locus YJL166W, strain qcr8, hits give low values 0.996 | locus YJL168C, strain set2, hits give low values 0.986 | locus YJL187C, strain SWE1 (second series), hits give low values 1.01 | locus YJL187C, strain SWE1, hits give low values 1.01 | locus YJR043C, strain POL32, hits give low values 0.963 | locus YJR066W, strain TOR1, hits give low values 0.995 | locus YJR075W, strain HOC1, hits give low values 1 | locus YKL009W, strain mrt4, hits give low values 1 | locus YKL068W, hits give low values 0.977 | locus YKL085W, strain MDH1 (second series), hits give low values 0.966 | locus YKL085W, strain MDH1, hits give low values 0.966 | locus YKL160W, strain elf1, hits give low values 1.01 | locus YKR001C, strain vps1, hits give low values 0.986 | locus YKR026C, strain gcn3, hits give low values 1.04 | locus YKR091W, strain srl3, hits give low values 0.999 | locus YLL001W, strain dnm1, hits give low values 0.992 | locus YLL026W, hits give low values 1.02 | locus YLL041C, strain sdh2, hits give low values 1.02 | locus YLR027C, strain aat2, hits give low values 1.01 | locus YLR039C, strain RIC1, hits give low values 0.986 | locus YLR058C, strain SHM2, hits give low values 0.978 | locus YLR102C, strain apc9, hits give low values 0.987 | locus YLR113W, strain HOG1, hits give low values 0.971 | locus YLR221C, strain rsa3, hits give low values 0.996 | locus YLR258W, strain gsy2, hits give low values 1 | locus YLR262C, strain YPT6 (second series), hits give low values 1.01 | locus YLR262C, strain YPT6, hits give low values 0.937 | locus YLR268W, strain sec22, hits give low values 0.975 | locus YLR320W, strain mms22, hits give low values 0.978 | locus YLR330W, strain CHS5, hits give low values 0.99 | locus YLR342W, strain FKS1 (second series), hits give low values 1 | locus YLR342W, strain FKS1, hits give low values 0.992 | locus YLR357W, strain rsc2, hits give low values 0.991 | locus YLR370C, strain arc18, hits give low values 1 | locus YLR371W, strain rom2, hits give low values 0.998 | locus YLR384C, strain iki3, hits give low values 1.03 | locus YLR418C, strain cdc73, hits give low values 1.01 | locus YML016C, strain PPZ1, hits give low values 0.996 | locus YML032C, strain rad52, hits give low values 0.98 | locus YML120C, strain ndi1, hits give low values 1 | locus YML124C, strain tub3, hits give low values 0.985 | locus YMR058W, strain fet3, hits give low values 0.923 | locus YMR078C, strain ctf18, hits give low values 0.986 | locus YMR125W, strain sto1, hits give low values 1.03 | locus YMR129W, hits give low values 1.02 | locus YMR205C, strain PFK2, hits give low values 1.02 | locus YMR223W, strain ubp8, hits give low values 1.01 | locus YMR231W, strain pep5, hits give low values 1.01 | locus YMR263W, strain SAP30, hits give low values 0.998 | locus YMR307W, strain GAS1, hits give low values 0.898 | locus YNL067W, strain RPL9B, hits give low values 1.01 | locus YNL071W, strain lat1, hits give low values 0.994 | locus YNL183C, strain NPR1, hits give low values 0.919 | locus YNL209W, strain ssb2, hits give low values 1 | locus YNL233W, strain BNI4, hits give low values 1.03 | locus YNL248C, strain rpa49, hits give low values 0.993 | locus YNL250W, strain rad50, hits give low values 0.995 | locus YNL271C, strain bni1, hits give low values 1 | locus YNL298W, strain CLA4, hits give low values 0.979 | locus YNL307C, strain MCK1, hits give low values 0.988 | locus YNL322C, strain KRE1 (second series), hits give low values 1.01 | locus YNL322C, strain KRE1, hits give low values 0.989 | locus YNR049C, strain mso1, hits give low values 1.02 | locus YNR052C, strain pop2, hits give low values 0.985 | locus YOL006C, strain TOP1, hits give low values 1.13 | locus YOL012C, strain htz1 0.756 | locus YOL147C, strain pex11, hits give low values 0.986 | locus YOR001W, strain rrp6, hits give low values 1.02 | locus YOR061W, strain CKA2, hits give low values 0.968 | locus YOR069W, strain VPS5, hits give low values 0.987 | locus YOR070C, strain gyp1, hits give low values 0.995 | locus YOR080W, strain dia2, hits give low values 1.02 | locus YOR083W, strain WHI5, hits give low values 0.993 | locus YOR106W, strain vam3, hits give low values 0.981 | locus YOR136W, strain idh2, hits give low values 0.983 | locus YOR144C, strain elg1, hits give low values 0.988 | locus YOR184W, strain ser1, hits give low values 1 | locus YOR231W, strain MKK1, hits give low values 0.972 | locus YOR265W, strain rbl2, hits give low values 1.02 | locus YOR270C, strain vph1, hits give low values 0.925 | locus YOR290C, strain snf2, hits give low values 0.992 | locus YOR316C, strain cot1, hits give low values 0.973 | locus YPL051W, strain arl3, hits give low values 0.995 | locus YPL055C, strain LGE1, hits give low values 0.989 | locus YPL078C, strain atp4, hits give low values 1.02 | locus YPL106C, strain sse1, hits give low values 0.945 | locus YPL240C, strain hsp82, hits give low values 1.04 | locus YPL256C, strain CLN2, hits give low values 0.962 | locus YPR119W, strain clb2, hits give low values 0.984 | locus YPR141C, strain kar3, hits give low values 0.983 | locus YPR163C, strain tif3, hits give low values 0.984 | locus YPR167C, strain met16, hits give low values 0.997 | strain wtn01, hits give low values 1
